Experimental data taken from PubChem BioAssay (NCATS).
Records with an inconclusive call do not appear. The source made the active and inactive calls. Calls follow the shape of the dose curve; as a rule, active = well fitted cell-killing curve with a large enough effect; inconclusive = small, poorly fitted or top-dose-only effect, or effect the other way; inactive = flat fitted curve, though single readings scatter.

What was measured:
Assay in all cases: Primary qHTS to identify gynecologic anti-cancer compounds using libraries of approved drugs and bioactive compounds (AID 1345084); also: nearly all actives have a fitted effect of over 55% in size
Conditions in all cases: Gynecologic cancer cell panel viability, ATPlite luminescence, 48 h; series mostly up to 57.5 µM
[1] = system: PA-1
Procedure, shortened: (§1)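 Cells, 1,000 per well, were allowed to settle for 16 h at 37 C before compound addition. Five concentrations were tested for 48 h, and viability was read by ATPlite luminescence after 15 min at room temperature.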

[2] = system: SKOV3
Procedure, shortened: as §1

[3] = system: Tov-21-G
Procedure, shortened: as §1

[4] = system: Tov112D
Procedure, shortened: as §1
% is scaled to controls: 0 for no effect and ±100 for the full control effect.

CC(CCc1ccc(O)cc1)O[C@@H]1O[C@H](CO[C@H]2OC[C@](O)(CO)[C@H]2O)[C@@H](O)[C@H](O)[C@H]1O (stereo partly specified)
inactive: Potency [1] | Potency [2] | Potency [3] | Potency [4]

COC(=O)C1(C)CCC(O)C2(C)c3c(O)cc(C(C)C)cc3C(O)C(OC(C)=O)C12 (stereo unspecified)
inactive: Potency [1] | Potency [2] | Potency [3] | Potency [4]

C[C@]12CC[C@H]3[C@@H]([C@H](O)CC4=CC(=O)CC[C@@]43C)[C@@H]1CC[C@@H]2O
inactive: Potency [1] | Potency [2] | Potency [3] | Potency [4]

CC(C)=C1CC[C@]23CO[C@H](C2)[C@@](O)(C(=O)O)CCC13 (stereo partly specified)
inactive: Potency [1] | Potency [2] | Potency [3] | Potency [4]

C/C=C(\C)C(=O)OC1C(C)OC(OC2C(C)OC(OC3CCC4(C)C(=CCC5C4CCC4(C)C(C(C)OC6OC(COC7OC(CO)C(O)C(O)C7O)C(O)C(O)C6O)CCC54O)C3)CC2OC)C(O)C1OC (stereo unspecified)
inactive: activity change, negative = cytotoxicity [1] 9.3% [at 11.6 µM] | activity change, negative = cytotoxicity [2] -10% [at 11.6 µM] | activity change, negative = cytotoxicity [3] 3.11% [at 11.6 µM] | activity change, negative = cytotoxicity [4] -0.387% [at 11.6 µM]

C1=C2CCCN[C@H]2[C@@H]2C[C@H]1[C@H]1CCCCN1C2
inactive: Potency [1] | Potency [2] | Potency [3] | Potency [4]

COC(=O)C12C(=O)C(C)(O)C(=O)C1(C)C(C)=CC1C34CCC(OC3=O)C(C)(CO)C4CCC12C (stereo unspecified)
inactive: Potency [1] | Potency [2] | Potency [3] | Potency [4]

COc1ccccc1CN[C@H]1C2CCN(CC2)[C@H]1C(c1ccccc1)c1ccccc1
inactive: Potency [1] | Potency [2] | Potency [3] | Potency [4]

CC(C)(C)c1cc(C(C)(C)C)c2c(c1)C(O)(C(F)(F)F)C(=O)O2 (stereo unspecified)
inactive: Potency [1] | Potency [2] | Potency [3] | Potency [4]
